Test results taken from the supplement of paper PMC11732987, “Enantioselective OTUD7B fragment discovery through chemoproteomics screening and high-throughput optimisation” (Communications Chemistry, 2025).

Assays:
Assay in all cases: log2 ratio of Biotin-Ahx-Ub-VS probe labelling (fragment/DMSO); higher = less target engagement (more negative = stronger competition), active = hit call of the paper (q ≤ 0.05, log2 ratio ≤ -1)
Settings in all cases: compound concentration: 200 uM; treatment time: 3 h
[1] = molecular target: T1, USP42 (UniProt Q9H9J4)
T1 sequence (whole entry): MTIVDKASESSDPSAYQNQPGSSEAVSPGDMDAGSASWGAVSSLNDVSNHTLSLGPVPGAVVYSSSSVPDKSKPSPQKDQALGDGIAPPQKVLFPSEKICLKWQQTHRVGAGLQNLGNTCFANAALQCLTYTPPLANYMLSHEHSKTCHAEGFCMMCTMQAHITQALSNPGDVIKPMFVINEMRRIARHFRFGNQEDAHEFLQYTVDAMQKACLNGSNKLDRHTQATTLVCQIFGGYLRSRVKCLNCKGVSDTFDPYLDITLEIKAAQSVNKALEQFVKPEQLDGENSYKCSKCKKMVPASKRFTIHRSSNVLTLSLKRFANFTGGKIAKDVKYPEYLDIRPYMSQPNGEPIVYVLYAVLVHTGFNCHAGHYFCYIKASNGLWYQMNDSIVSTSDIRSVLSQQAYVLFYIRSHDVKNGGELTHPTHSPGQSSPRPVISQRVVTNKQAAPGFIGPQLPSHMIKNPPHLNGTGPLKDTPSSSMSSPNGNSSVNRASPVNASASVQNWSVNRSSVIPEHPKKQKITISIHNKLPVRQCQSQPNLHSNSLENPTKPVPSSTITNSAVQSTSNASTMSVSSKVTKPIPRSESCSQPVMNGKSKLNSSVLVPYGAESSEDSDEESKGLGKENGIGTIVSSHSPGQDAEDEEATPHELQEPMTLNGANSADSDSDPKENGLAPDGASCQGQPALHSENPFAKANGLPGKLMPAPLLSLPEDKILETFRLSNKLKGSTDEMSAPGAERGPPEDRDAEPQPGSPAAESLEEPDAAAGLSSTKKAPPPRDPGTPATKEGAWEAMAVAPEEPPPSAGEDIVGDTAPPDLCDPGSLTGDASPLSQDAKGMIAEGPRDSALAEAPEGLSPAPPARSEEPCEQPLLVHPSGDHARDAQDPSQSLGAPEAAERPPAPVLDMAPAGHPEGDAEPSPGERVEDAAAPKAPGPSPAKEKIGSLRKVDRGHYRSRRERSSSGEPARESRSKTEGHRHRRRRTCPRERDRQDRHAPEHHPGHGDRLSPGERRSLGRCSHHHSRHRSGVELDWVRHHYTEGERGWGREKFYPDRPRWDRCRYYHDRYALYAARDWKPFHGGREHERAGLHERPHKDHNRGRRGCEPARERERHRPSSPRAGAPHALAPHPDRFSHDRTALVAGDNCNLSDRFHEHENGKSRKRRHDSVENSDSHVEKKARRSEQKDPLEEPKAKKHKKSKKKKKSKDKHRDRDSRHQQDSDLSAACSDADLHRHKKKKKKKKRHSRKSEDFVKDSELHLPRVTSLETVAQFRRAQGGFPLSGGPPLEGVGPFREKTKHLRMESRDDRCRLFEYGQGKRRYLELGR
Summary of the method: (§1)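 Triplicate samples of HEK293T lysate, 495 µg each, received fragment at 200 µM or vehicle for 3 h, followed by Biotin-Ahx-Ub-VS (0.5 µM final) for 1 h. After NeutrAvidin enrichment of labelled DUBs and LysC/trypsin digestion, peptides were run by diaPASEF LC-MS/MS. The values are average log2 fragment/vehicle ratios from global-median-normalised Spectronaut label-free quantities, tested by unpaired t-test on proteins having ≥2 unique peptides.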

[2] = molecular target: USP46 (UniProt P62068)
Summary of the method: as §1

[3] = molecular target: T2, USP47 (UniProt Q96K76)
T2 sequence (whole entry): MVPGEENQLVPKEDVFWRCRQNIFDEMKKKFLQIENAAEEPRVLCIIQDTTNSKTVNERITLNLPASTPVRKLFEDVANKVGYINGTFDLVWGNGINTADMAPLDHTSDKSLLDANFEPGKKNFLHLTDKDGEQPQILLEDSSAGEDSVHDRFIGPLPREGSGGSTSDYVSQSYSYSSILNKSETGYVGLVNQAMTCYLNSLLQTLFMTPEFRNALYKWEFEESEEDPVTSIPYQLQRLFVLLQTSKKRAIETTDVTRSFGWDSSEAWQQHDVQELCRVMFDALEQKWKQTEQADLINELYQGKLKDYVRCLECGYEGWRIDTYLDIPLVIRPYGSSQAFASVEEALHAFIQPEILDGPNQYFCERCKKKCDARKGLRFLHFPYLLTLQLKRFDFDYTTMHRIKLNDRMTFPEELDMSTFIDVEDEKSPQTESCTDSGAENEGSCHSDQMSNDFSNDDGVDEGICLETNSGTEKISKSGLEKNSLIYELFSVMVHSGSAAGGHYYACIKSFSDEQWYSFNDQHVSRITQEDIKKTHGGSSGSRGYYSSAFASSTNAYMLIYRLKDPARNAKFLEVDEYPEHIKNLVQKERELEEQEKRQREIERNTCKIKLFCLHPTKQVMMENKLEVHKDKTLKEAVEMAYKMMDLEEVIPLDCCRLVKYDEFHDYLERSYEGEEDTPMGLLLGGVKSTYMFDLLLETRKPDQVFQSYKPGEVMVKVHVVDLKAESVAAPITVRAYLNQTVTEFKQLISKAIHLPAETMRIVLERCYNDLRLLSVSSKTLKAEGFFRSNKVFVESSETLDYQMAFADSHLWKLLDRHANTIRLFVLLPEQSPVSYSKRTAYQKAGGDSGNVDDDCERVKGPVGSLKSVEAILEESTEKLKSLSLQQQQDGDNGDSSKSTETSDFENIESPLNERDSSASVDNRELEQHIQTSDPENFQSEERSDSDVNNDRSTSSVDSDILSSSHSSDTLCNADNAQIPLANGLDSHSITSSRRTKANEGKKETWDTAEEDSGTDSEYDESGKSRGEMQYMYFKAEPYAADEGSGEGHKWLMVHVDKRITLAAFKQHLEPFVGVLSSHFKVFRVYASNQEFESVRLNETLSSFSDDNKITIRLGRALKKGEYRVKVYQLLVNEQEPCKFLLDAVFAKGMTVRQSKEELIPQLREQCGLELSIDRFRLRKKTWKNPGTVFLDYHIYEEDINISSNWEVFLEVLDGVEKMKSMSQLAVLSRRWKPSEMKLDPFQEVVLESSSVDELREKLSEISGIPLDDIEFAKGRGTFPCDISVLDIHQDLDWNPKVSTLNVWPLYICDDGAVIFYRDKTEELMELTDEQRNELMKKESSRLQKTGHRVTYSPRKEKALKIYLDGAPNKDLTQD
Summary of the method: as §1

[4] = molecular target: T3, USP48 (UniProt Q86UV5)
T3 sequence (whole entry): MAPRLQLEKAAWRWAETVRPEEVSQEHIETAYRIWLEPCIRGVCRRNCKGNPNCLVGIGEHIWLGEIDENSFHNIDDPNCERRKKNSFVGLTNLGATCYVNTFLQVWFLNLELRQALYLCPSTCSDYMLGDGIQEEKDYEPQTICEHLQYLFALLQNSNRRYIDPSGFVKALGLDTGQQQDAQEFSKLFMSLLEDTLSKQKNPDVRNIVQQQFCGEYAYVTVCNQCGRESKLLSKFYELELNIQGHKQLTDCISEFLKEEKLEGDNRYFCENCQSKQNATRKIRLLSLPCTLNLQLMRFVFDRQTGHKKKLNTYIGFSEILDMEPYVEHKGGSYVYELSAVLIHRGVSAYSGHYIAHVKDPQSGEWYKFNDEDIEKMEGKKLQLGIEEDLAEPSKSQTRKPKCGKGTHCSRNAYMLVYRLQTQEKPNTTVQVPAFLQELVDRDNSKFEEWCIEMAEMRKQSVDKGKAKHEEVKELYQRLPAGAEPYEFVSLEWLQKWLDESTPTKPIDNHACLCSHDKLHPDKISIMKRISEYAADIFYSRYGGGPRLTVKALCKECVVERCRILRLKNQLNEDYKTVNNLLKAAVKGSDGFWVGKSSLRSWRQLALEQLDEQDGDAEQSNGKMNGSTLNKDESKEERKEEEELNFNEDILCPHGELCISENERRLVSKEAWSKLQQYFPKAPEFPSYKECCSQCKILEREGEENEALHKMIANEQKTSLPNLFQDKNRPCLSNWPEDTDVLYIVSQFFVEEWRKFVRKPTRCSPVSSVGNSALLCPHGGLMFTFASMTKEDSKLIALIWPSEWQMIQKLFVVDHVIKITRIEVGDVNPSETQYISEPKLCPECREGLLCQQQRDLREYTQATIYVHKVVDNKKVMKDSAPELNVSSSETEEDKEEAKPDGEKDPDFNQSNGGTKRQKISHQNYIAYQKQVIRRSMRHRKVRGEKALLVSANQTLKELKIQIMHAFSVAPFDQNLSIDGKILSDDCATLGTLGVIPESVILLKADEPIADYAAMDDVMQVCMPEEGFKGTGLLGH
Summary of the method: as §1

[5] = molecular target: T4, USP5 (UniProt P45974)
T4 sequence (whole entry): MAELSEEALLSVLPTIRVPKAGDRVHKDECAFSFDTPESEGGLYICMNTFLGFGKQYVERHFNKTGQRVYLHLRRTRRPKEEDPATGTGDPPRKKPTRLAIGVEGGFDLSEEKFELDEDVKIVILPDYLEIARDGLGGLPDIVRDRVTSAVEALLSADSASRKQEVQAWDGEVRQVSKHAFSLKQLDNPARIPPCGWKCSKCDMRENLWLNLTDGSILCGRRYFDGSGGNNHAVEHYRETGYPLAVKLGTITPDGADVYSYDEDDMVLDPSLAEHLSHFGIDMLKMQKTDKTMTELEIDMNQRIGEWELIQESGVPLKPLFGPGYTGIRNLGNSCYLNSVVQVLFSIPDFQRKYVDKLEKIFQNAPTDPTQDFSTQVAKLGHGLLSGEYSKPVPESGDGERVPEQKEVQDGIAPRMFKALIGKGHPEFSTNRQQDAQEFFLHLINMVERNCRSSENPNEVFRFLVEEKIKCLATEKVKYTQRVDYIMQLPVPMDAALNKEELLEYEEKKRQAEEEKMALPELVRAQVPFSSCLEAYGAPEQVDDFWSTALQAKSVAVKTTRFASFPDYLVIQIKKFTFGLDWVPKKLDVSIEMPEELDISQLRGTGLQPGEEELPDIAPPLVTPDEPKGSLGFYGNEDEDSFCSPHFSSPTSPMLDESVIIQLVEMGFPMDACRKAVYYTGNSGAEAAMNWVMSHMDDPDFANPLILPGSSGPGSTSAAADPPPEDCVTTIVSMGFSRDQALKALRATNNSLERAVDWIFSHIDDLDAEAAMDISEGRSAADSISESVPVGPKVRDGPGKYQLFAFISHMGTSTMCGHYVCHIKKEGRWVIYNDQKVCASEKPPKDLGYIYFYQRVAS
Summary of the method: as §1

[6] = molecular target: USP54 (UniProt Q70EL1)
Summary of the method: as §1

[7] = molecular target: USP7 (UniProt Q93009)
Summary of the method: as §1

[8] = molecular target: T5, USP8 (UniProt P40818)
T5 sequence (whole entry): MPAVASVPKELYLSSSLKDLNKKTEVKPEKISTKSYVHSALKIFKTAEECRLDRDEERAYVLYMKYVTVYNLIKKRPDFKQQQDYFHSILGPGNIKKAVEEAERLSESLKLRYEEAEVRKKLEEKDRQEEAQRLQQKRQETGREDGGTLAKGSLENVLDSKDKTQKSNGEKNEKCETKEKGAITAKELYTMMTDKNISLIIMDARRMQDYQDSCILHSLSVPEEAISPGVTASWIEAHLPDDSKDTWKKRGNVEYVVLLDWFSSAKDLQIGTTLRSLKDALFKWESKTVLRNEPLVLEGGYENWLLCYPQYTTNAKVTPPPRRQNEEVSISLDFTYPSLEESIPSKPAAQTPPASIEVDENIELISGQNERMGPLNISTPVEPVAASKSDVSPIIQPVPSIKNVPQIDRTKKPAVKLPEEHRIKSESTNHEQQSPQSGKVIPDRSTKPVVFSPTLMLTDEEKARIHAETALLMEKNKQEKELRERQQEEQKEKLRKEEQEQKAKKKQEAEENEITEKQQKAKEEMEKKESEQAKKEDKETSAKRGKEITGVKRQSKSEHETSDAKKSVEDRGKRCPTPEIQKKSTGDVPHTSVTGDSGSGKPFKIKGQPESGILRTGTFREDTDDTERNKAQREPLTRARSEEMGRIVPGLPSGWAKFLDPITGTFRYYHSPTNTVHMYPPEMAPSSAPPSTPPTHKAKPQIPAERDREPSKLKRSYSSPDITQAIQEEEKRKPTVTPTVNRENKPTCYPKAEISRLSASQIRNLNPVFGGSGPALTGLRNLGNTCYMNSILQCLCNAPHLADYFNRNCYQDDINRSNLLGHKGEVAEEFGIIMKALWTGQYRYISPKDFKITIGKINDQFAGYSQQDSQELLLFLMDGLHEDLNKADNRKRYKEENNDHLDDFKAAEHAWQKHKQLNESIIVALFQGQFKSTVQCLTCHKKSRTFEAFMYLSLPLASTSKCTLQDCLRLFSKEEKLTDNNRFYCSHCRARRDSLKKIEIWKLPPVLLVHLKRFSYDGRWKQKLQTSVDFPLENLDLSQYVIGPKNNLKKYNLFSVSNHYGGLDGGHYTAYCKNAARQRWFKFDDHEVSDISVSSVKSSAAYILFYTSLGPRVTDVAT
Summary of the method: as §1

[9] = molecular target: USP9X (UniProt Q93008)
Summary of the method: as §1

[10] = molecular target: UniProt O00487
Summary of the method: as §1

Measured: log2 ratio of Biotin-Ahx-Ub-VS probe labelling

Sequence of USP7 (Q93009 whole entry, looked up): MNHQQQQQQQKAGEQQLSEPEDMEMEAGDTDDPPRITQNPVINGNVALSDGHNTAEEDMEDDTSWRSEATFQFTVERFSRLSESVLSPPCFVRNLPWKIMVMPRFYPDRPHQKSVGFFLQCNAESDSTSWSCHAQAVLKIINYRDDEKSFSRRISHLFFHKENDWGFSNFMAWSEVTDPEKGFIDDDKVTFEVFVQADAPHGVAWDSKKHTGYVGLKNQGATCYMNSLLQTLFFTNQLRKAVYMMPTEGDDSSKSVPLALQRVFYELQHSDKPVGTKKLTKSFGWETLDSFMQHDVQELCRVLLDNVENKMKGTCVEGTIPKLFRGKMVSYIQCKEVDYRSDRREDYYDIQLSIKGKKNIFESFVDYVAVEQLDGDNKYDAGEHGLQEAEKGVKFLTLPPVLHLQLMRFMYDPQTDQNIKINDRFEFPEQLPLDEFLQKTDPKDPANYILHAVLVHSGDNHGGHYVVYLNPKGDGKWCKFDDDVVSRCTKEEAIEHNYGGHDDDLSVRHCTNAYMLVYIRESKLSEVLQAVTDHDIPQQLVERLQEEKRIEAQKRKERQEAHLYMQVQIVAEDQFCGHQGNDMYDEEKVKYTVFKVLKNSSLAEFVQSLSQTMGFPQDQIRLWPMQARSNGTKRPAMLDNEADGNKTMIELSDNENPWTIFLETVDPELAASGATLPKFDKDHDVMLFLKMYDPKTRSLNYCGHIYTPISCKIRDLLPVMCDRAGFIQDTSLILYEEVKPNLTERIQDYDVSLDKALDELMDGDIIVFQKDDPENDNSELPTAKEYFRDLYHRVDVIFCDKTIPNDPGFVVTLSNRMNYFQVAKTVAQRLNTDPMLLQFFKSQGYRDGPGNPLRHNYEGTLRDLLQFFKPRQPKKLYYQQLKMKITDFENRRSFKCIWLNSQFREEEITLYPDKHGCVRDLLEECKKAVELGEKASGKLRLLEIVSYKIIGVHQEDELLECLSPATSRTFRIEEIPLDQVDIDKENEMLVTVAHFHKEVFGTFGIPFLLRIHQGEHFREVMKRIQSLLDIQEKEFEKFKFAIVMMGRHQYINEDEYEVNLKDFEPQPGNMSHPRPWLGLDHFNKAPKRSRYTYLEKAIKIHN
Sequence of USP46 (P62068 whole entry): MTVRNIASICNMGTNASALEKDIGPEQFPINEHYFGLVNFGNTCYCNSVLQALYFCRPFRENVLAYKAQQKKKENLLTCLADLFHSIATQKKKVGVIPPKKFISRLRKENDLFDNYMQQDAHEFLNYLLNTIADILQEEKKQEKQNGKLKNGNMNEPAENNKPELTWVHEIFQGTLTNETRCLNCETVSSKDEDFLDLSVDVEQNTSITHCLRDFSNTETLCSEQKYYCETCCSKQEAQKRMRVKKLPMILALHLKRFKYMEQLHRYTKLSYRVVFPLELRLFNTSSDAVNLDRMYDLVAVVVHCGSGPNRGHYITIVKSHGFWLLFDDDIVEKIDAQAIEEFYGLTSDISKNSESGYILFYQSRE
Sequence of USP54 (Q70EL1 whole entry): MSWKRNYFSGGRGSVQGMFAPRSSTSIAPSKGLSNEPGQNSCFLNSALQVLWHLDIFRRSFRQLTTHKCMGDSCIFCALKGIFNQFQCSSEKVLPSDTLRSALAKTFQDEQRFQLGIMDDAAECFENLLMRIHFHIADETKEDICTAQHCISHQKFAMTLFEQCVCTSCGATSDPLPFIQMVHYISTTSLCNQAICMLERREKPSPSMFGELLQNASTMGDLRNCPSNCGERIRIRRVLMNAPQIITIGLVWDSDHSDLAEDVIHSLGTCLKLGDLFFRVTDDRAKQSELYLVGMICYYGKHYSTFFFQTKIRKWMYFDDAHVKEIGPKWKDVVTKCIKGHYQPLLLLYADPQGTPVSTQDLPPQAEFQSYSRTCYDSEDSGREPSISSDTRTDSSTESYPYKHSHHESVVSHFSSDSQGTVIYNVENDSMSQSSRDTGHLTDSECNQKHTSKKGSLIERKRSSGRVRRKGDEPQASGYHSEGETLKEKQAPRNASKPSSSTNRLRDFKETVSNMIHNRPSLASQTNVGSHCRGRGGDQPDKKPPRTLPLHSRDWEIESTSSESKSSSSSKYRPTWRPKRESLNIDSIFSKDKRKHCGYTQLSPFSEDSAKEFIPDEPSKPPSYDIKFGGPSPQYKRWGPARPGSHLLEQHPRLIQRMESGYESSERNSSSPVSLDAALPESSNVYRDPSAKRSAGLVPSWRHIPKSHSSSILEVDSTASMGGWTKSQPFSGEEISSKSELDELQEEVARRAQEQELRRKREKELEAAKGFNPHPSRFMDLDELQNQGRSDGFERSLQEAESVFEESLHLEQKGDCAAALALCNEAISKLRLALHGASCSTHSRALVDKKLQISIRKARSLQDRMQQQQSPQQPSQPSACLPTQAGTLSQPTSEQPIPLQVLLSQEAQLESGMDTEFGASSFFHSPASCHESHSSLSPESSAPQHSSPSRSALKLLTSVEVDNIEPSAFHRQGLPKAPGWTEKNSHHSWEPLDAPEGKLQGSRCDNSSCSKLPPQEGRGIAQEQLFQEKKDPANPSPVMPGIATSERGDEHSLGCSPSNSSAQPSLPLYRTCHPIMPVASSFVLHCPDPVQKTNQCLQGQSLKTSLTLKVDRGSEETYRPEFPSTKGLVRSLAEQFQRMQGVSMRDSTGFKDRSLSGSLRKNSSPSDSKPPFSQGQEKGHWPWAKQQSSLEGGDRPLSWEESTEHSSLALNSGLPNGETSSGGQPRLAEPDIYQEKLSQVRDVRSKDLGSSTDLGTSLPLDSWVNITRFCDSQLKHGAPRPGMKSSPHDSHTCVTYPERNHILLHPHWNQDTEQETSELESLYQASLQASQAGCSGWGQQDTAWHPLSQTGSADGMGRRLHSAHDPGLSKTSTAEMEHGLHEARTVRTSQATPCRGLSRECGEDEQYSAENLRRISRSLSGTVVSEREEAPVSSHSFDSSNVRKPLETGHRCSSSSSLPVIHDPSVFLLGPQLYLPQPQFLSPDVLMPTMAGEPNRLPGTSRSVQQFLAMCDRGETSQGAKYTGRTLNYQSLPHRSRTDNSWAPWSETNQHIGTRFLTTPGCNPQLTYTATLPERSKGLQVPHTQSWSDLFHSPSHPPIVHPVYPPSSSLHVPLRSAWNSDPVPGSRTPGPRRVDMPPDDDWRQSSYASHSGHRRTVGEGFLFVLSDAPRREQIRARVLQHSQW
Sequence of UniProt O00487 (O00487 whole entry): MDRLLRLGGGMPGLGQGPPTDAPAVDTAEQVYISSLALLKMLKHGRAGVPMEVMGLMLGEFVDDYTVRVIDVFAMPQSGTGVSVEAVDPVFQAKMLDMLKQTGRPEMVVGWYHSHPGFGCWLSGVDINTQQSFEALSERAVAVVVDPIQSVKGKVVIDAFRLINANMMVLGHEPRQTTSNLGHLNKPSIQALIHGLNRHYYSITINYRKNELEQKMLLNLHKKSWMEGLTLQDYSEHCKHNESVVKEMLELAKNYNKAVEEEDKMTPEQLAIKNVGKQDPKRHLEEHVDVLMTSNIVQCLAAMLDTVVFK

Cc1cccnc1NC(=O)C1CCN(C(=O)CCl)CC1.Cl
inactive: [1] -0.427 | [2] -0.0664 | [3] -0.337 | [4] -0.172 | [5] -0.0361 | [6] 0.628 | [7] -0.121 | [8] -0.221 | [9] -0.327 | [10] 0.014
